From PubChem
CHRM1 antagonist – human CHRM1 antagonism. P11229. CHO-K1 hM1, Fluo-8 calcium fluorescence, ACh EC80 antagonist. inhibition, % at 3 µM. actives 1.3% (n = 360,000). AID 588852;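 active = percent inhibition above its own plate's cutoff, namely the mean of that plate's compound wells plus 3 SD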;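 note: peak over basal fluorescence ratio during 140 s after agonist addition; 0% = ACh EC80 plus DMSO and 100% = DMSO alone without agonist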
Target sequence (P11229 whole entry, looked up): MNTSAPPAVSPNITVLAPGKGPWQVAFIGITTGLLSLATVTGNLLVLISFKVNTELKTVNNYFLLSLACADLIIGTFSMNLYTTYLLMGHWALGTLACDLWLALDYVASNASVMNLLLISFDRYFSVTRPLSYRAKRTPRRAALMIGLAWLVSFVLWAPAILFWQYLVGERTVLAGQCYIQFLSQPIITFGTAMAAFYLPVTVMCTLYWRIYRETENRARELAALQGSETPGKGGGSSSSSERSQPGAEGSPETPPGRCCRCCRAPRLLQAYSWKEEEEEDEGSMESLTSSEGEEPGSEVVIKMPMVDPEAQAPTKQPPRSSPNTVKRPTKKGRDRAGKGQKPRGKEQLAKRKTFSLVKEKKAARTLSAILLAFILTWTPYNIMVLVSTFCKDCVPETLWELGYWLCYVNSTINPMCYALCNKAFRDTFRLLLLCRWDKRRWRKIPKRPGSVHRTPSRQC
M1 PAM – human CHRM1 positive allosteric modulation; CHO-K1 hM1, Fluo-8 calcium fluorescence, ACh EC20; 0% = ACh EC20, 100% = maximal ACh; activation, % at 3 µM; actives 0.088% (n = 360,000); in the data active = activation above about 19%, passing the limit was not always enough
CHO-K1 Ca antag – M1 antagonist counterscreen hit in parental CHO-K1 cells; ATP-induced calcium, Fluo-8 fluorescence; inhibition, % at 3 µM; actives 0.6% (n = 360,000);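 active = inhibition above a per-plate cutoff, the plate's mean sample inhibition plus 3 SD, cut at about 24% in these data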;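 note: 0% = DMSO plus EC80 ATP and 100% = DMSO alone without ATP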
CHRM1 agonist – activates human CHRM1 receptor | P11229 | CHO-K1 hM1, Fluo-8 calcium fluorescence, agonist mode; 0% DMSO, 100% acetylcholine EC100 | activation, % at 3 µM | actives 0.33% (n = 360,000) | AID 588814;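 active = activation above the run's mean compound activation plus 3 SD, cut at about 16% in these data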;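 note: peak over basal fluorescence ratio within a 140 s kinetic read after compound addition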
M1 PAM parental – M1 PAM counterscreen hit in parental CHO-K1 cells; AID 602247; activation, % at 3 µM; actives 0.02% (n = 360,000); ATP EC20, Fluo-8 calcium fluorescence; 0% at ATP EC20, 100% at ATP max;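 active = activation above the run cutoff, the mean activation of all test compounds plus 3 SD, cut at about 40% in these data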;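 note: peak over basal fluorescence ratio in a 140 s read after ATP addition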
M1 ag parental – nonselective activator or artifact in parental CHO-K1 cells; Fluo-8 calcium fluorescence; scaled to maximal ATP response, vehicle zero; activation, % at 3 µM; actives 0.48% (n = 360,000); in the data active = activation above about 15%;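 note: untransfected CHO-K1 host cells lacking M1 receptor as counterscreen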
* hit, by the source's call. Rows were chosen to be rich in hits. Some 2.3% of all compounds tested hit in one or more screens of this group.

`CC(C)NC1CCC(Nc2ccnc3cc(Cl)ccc23)CC1` (centres undefined) gave CHRM1 antagonist 1, M1 PAM -8, CHO-K1 Ca antag -4, CHRM1 agonist -9, M1 PAM parental 0 and M1 ag parental 1.
Screening Cc1cccnc1NC(=O)CCc1c[nH]c2ccccc12 returned CHRM1 antagonist -2, M1 PAM 11, CHO-K1 Ca antag 24*, CHRM1 agonist 2, M1 PAM parental -33 and M1 ag parental 0.
`O=C(Nc1ccccc1-c1ccccc1)NC1CC2CCCC(C1)N2Cc1ccc(F)cc1` (centres undefined) gave CHRM1 antagonist 98*, M1 PAM -35, CHO-K1 Ca antag 0, CHRM1 agonist -14, M1 PAM parental 6 and M1 ag parental -1.
COc1c(Br)cc(Br)cc1/C=N/NC(=O)c1ccncc1 was read as CHRM1 antagonist -3, M1 PAM 4, CHO-K1 Ca antag 1, CHRM1 agonist -5, M1 PAM parental 3 and M1 ag parental 15*.
COc1ccc(N2C(=O)CN(Cc3ccc(OC)c(OC)c3)C2=S)cc1 was read as CHRM1 antagonist 5, M1 PAM -1, CHO-K1 Ca antag -1, CHRM1 agonist -1, M1 PAM parental 1 and M1 ag parental 8.
`CCOc1cccc(C(=O)N2CCCCC2c2cccnc2)c1` (centres undefined) gave CHRM1 antagonist -7, M1 PAM 6, CHO-K1 Ca antag 0, CHRM1 agonist -3, M1 PAM parental 7 and M1 ag parental 0.
Screening C[C@@H]1CN(C2CCN(Cc3nc(C(c4ccccc4)c4ccccc4)no3)CC2)C[C@H](C)O1 returned CHRM1 antagonist 1, M1 PAM -21, CHO-K1 Ca antag -3, CHRM1 agonist -13, M1 PAM parental 11 and M1 ag parental 0.
